Screening results from PubChem BioAssay.
An excerpt weighted towards active compounds, which were near 10% of everything screened.
L3MBTL1 block: L3MBTL1 (human) inhibition. Q9Y468. AlphaScreen L3MBTL1–H3K9me1 peptide binding. Potency, µM (top dose mostly 57.1 µM), inactives show top-dose activity, negative = inhibition, actives largely listed as inhibitors. actives 0.66% (n = 230,000); further: on the % scale 0 is the no-effect control and ±100 the full control effect; nearly all actives have a fitted effect of over 60% in size
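Read-out is AlphaScreen signal from streptavidin donor and nickel chelate acceptor beads (10 ug/mL final each) bridging L3MBTL1 (50 nM) and biotinylated K9-monomethylated H3(1-15) peptide (75 nM), after 30 min compound exposure at room temperature.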
JMJD2A Tudor inh: JMJD2A Tudor domain (human) inhibition; AID 504339; actives 4.4% (n = 390,000); O75164; AlphaScreen JMJD2A-Tudor / H3K4me3 peptide binding; Potency, µM (series often up to 114 µM), for inactives: at the top dose activity change, negative = inhibition, most hits filed as inhibitors; further: on the % scale 0 is the no-effect control and ±100 the full control effect; nearly all actives have a fitted effect of over 50% in size
BAZ2B block: inhibitors of human BAZ2B bromodomain | Q9UIF8 | AlphaScreen BAZ2B-H3K14Ac peptide displacement | Potency, µM (top dose mostly 114 µM), for inactives: top-dose activity change, negative = inhibition, most hits filed as inhibitors | actives 4.4% (n = 360,000) | AID 504333; further: on the % scale 0 is the no-effect control and ±100 the full control effect; nearly all actives have a fitted effect of over 60% in size
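AlphaScreen displacement: compounds (up to 110uM) incubated 30 min at room temperature with a preformed 50 nM BAZ2B/50 nM biotinylated H3K14Ac peptide complex in PBS pH 7.4 with Tween-20. Donor and acceptor beads at 10 ug/mL final added, 20 min light-protected before reading.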
G9a block: blocks human histone lysine methyltransferase G9a; Potency, µM (top dose mostly 102 µM), for inactives: at the top dose activity, negative = inhibition, hits mostly inhibitors; AID 504332; G9a H3K9 monomethylation, AlphaScreen, 2 h; actives 8.8% (n = 350,000); Q96KQ7; further: on the % scale 0 is the no-effect control and ±100 the full control effect; nearly all actives have a fitted effect of over 75% in size
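Signal arises when biotinylated H3K9 peptide, once monomethylated, bridges streptavidin donor and antibody-captured acceptor beads. Enzyme at 20 nM was preincubated 15 min with test compounds; peptide 500 nM and SAM 20 uM then reacted for 2 h.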
HP1b binding inh: inhibitors of HP1-beta chromodomain binding to methylated histone tails; actives 0.56% (n = 390,000); Potency, µM (highest dose often 114 µM), for inactives: at the highest dose activity change, negative = inhibition, hits mostly inhibitors; P83916; AlphaScreen HP1-beta / biotin-H3K9me3 peptide binding; further: nearly all actives have a fitted effect of over 70% in size
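Compound inhibition of the preformed complex between 50 nM HP1-beta and 50 nM biotinylated H3K9me3 peptide was read by AlphaScreen. Buffer was PBS pH 7.4 with 0.01% Tween-20. Incubations ran 30 min at room temperature, with 10 ug/mL donor/acceptor beads.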
GLS inh: blocks human kidney-isoform glutaminase activity | O94925 | GLS enzymatic activity, qHTS titration | Potency, µM (doses to about 45.5 µM), inactives show at the highest dose activity change, negative = inhibition, most hits filed as inhibitors | actives 0.21% (n = 410,000) | AID 624170; further: on the % scale 0 is the no-effect control and ±100 the full control effect
Target sequence (O94925 whole entry, looked up, canonical isoform): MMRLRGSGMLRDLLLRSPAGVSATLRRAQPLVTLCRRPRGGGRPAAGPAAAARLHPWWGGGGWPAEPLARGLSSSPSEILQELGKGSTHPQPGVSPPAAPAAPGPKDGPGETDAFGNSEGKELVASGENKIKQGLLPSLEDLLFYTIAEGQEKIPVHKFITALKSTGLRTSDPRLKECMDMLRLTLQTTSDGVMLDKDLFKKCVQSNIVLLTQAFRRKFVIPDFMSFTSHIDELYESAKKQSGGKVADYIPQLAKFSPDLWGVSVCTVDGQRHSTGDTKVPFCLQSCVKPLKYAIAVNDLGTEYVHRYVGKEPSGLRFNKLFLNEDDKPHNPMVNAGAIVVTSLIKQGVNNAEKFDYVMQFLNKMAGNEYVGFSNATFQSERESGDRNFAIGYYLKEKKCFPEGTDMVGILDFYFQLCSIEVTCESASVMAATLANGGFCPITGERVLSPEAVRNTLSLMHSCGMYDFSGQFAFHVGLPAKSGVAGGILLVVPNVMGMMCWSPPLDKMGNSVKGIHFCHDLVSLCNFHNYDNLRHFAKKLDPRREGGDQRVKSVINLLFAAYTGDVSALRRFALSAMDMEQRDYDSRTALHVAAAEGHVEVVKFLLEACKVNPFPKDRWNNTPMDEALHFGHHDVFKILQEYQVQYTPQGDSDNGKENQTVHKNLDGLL
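hKGA in 45 mM KH2PO4 (pH 8.2), 0.02% Tween-20 with compound, then 1mM L-Glutamine (stock as added) plus glutamate oxidase/HRP/Amplex red coupling mix. Fluorescence read initially and after 30 min at RT; signal change reflects glutamate formation.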
An asterisk follows results filed as active; [ ] = remark or other dose. The call rests on the fitted dose curve; in most records, active means well fitted curve in the direction sought with a large enough effect; inconclusive means small, poorly fitted or top-dose-only effect, or another doubt; inactive means no such curve, though single readings can be large; an effect the other way counts as inactive or inconclusive. Potency means the concentration at half of the fitted maximal effect.

What do the screens show for `C#CCOCCOCCOCCNc1nc(N2CCN(C(=O)[C@H]([C@@H](C)CC)n3cc([C@@H](N)CC(C)C)nn3)CC2)nc(N2CCN(C(=O)[C@H](Cc3ccc(O)cc3)n3cc([C@@H](N)CC(C)C)nn3)CC2)n1`?
L3MBTL1 block: -18%; JMJD2A Tudor inh: inconclusive; BAZ2B block: 50µM*; G9a block: inconclusive; HP1b binding inh: 18%; GLS inh: 12%

What do the screens show for `CC(C)c1ccc(Nc2c(-c3ccccn3)nc3ccccn23)cc1`?
JMJD2A Tudor inh: 32µM*; BAZ2B block: 22µM*; G9a block: inconclusive; HP1b binding inh: inconclusive; GLS inh: 11%

How did COc1ccc(S(=O)(=O)NC2CC2)cc1Br do in these assays?
L3MBTL1 block: 4%; JMJD2A Tudor inh: 3%; BAZ2B block: 2%; HP1b binding inh: 35%; GLS inh: -3%

How did Cc1cc(Nc2ccccc2C)n2nc(Cc3ccc(Cl)cc3)nc2n1 do in these assays?
JMJD2A Tudor inh: -19%; BAZ2B block: -16%; G9a block: -25%[59 µM]; HP1b binding inh: 36%; GLS inh: -8%

What do the screens show for `CCOC(=O)c1ccc(NC(=O)C2=C(C)Nc3nc(SCc4ccc(Cl)cc4)nn3C2c2ccc(C)cc2)cc1` (stereo not given)?
JMJD2A Tudor inh: 9%; BAZ2B block: 0%; G9a block: 7%[59 µM]; HP1b binding inh: 11%; GLS inh: 0%

How did CC(C)Oc1ccc(CNC(=O)C2CCCCN2S(=O)(=O)c2ccc(F)cc2)cc1 (stereo not given) do in these assays?
JMJD2A Tudor inh: 14%; BAZ2B block: 6%; G9a block: -6%[59 µM]; HP1b binding inh: 41%; GLS inh: -13%

Results for CCN(CC)S(=O)(=O)c1ccc(Oc2ccccc2)c(N)c1 ?
L3MBTL1 block: 4%; JMJD2A Tudor inh: -1%; G9a block: 5%; HP1b binding inh: 47%; GLS inh: 11%

How did S=c1[nH]c(-c2ccccc2)cn1/N=C/c1ccc(Br)cc1 do in these assays?
JMJD2A Tudor inh: 6%; BAZ2B block: -12%; G9a block: 13µM*; HP1b binding inh: 33%; GLS inh: 165%

Results for O=C(Nc1ccc(C(=O)N2CCN(c3cccc(Cl)c3)CC2)cc1)c1nsc2ccccc12 ?
JMJD2A Tudor inh: -9%; BAZ2B block: 0%; G9a block: -3%[59 µM]; HP1b binding inh: 20%[57 µM]; GLS inh: -1%

What do the screens show for `Clc1cccc(-c2nnc(SCc3nc4ccccc4[nH]3)n2Cc2ccco2)c1`?
L3MBTL1 block: -12%; JMJD2A Tudor inh: inconclusive; BAZ2B block: inconclusive; G9a block: 40µM*; HP1b binding inh: -5%; GLS inh: -1%

What do the screens show for `Cc1ccc(C)c(NC(=O)c2ccc(CN3CC(=O)N4CCCCC4C3=O)cc2)c1` (stereo not given)?
JMJD2A Tudor inh: -6%; BAZ2B block: 1%; G9a block: -13%[59 µM]; HP1b binding inh: 32%; GLS inh: -11%

How did Oc1c(C2=NCCNC(C(F)(F)F)=C2)ccc2ccccc12 do in these assays?
L3MBTL1 block: -15%; JMJD2A Tudor inh: 50µM*; BAZ2B block: 25µM*; G9a block: -108%[59 µM]; HP1b binding inh: inconclusive; GLS inh: 0%

How did CCC1(C)CC(=O)N(c2ccc(C(=O)O)c(O)c2)C1=O (stereo not given) do in these assays?
L3MBTL1 block: 3%; JMJD2A Tudor inh: -35%; BAZ2B block: -36%; G9a block: 50µM*; HP1b binding inh: 16%; GLS inh: -1%

Results for COc1ccc(CNC(=O)C2CCN(c3nccs3)CC2)cc1 ?
L3MBTL1 block: 3%; JMJD2A Tudor inh: 1%; BAZ2B block: 8%; G9a block: 2%; HP1b binding inh: 6%; GLS inh: -1%

Results for Cc1noc(C)c1COC(=O)c1cc2c3ccccc3n(C)c2s1 ?
L3MBTL1 block: 4%; JMJD2A Tudor inh: 10%; BAZ2B block: 6%; G9a block: 40µM*; HP1b binding inh: 74%; GLS inh: -4%

Results for FC(F)(F)c1cnc(-n2cc[nH]c2=S)c(Cl)c1 ?
JMJD2A Tudor inh: 79µM*; BAZ2B block: 13%; G9a block: 32µM*; HP1b binding inh: 29%; GLS inh: 18%

How did C/C(=N\N=c1/sc2ccccc2n1C)c1ccccn1 do in these assays?
L3MBTL1 block: -19%; JMJD2A Tudor inh: inconclusive; BAZ2B block: -31%; G9a block: 2%; HP1b binding inh: 28%; GLS inh: 2%

How did CCCCn1c(NCc2ccc(N(C)C)cc2)nc2ccccc21 do in these assays?
L3MBTL1 block: inconclusive; JMJD2A Tudor inh: 40µM*; BAZ2B block: 40µM*; G9a block: inconclusive; HP1b binding inh: inconclusive; GLS inh: 25%

What do the screens show for `COC(=O)c1c(N)sc(Cc2ccccc2)c1C`?
L3MBTL1 block: -3%; JMJD2A Tudor inh: -13%; BAZ2B block: inconclusive; G9a block: -11%[0.501 µM]; HP1b binding inh: 25%; GLS inh: -5%

Results for COc1ccc(/C=N/NC(=O)CN2CCCCCCC2)c(C)c1C ?
JMJD2A Tudor inh: 5µM*; BAZ2B block: 56µM*; G9a block: 8.9µM*; HP1b binding inh: inconclusive; GLS inh: 29%

What do the screens show for `CCN(CC)C(=O)[C@H]1C[C@H](CC(=O)NCc2ccco2)C(=O)N2CCc3c([nH]c4cc(-c5ccco5)ccc34)[C@]12C`?
L3MBTL1 block: -39%; JMJD2A Tudor inh: 50µM*; HP1b binding inh: inconclusive; GLS inh: 5%

What do the screens show for `O=c1[nH][nH]c(C(F)(F)F)c1C=Nc1cccc(Cl)c1`?
L3MBTL1 block: 3%; JMJD2A Tudor inh: -19%; BAZ2B block: -4%; G9a block: inconclusive; HP1b binding inh: 23%; GLS inh: 17%

What do the screens show for `Cc1cc(C)n2nc(SCC(=O)NC3CCCCC3)nc2n1`?
JMJD2A Tudor inh: 23%; BAZ2B block: -1%; G9a block: 45µM*; HP1b binding inh: 53%; GLS inh: 1%

How did CCN1CCN(C(=O)c2c(C)nn(-c3ccc(F)cc3)c2-n2cccc2)CC1 do in these assays?
JMJD2A Tudor inh: -6%; BAZ2B block: -9%; G9a block: -35%[59 µM]; HP1b binding inh: 16%; GLS inh: -9%

What do the screens show for `COc1ccc(C)cc1Nc1n[n+](C)c(-c2c3ccccc3cc3ccccc23)s1`?
L3MBTL1 block: -17%; JMJD2A Tudor inh: -20%; BAZ2B block: -17%[57.1 µM]; G9a block: 45µM*; HP1b binding inh: 48%; GLS inh: -5%

Results for CCCn1c2c(c(=N)c3c1CCC3)CCCC2 ?
L3MBTL1 block: -22%; JMJD2A Tudor inh: inconclusive; BAZ2B block: -1%; G9a block: 13µM*; HP1b binding inh: 19%; GLS inh: 6%

What do the screens show for `Cc1ccc(NS(=O)(=O)c2ccc3c(c2)n(C)c(=O)n3C)cc1`?
JMJD2A Tudor inh: -7%; BAZ2B block: -23%; G9a block: -12%[2.33 µM]; HP1b binding inh: 31%; GLS inh: -7%
